Assay [1] addresses T1, Aspartate--tRNA(Asp/Asn) ligase (Mycobacterium tuberculosis (strain ATCC 25618 / H37Rv)) (UniProt P9WFW3).
T1 sequence (whole entry): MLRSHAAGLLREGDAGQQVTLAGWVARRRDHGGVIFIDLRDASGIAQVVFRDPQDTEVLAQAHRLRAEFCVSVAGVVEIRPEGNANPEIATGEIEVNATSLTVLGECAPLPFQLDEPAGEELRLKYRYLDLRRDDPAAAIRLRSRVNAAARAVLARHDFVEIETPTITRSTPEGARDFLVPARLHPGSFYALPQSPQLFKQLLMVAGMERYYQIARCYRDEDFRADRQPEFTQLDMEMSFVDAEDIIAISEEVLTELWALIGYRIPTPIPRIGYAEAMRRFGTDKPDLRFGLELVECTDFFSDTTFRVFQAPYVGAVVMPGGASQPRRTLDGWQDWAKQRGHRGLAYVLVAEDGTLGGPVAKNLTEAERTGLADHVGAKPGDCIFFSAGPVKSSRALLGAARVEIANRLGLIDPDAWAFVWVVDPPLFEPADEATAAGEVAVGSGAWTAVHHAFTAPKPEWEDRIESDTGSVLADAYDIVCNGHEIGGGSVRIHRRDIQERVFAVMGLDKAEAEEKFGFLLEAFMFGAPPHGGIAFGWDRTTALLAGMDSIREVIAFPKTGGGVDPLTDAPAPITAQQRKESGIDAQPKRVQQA
In words: Assay for Asp RNA synthetase-1 from Mycobacterium tuberculosis. To be noted: 30 µM. Details: scale not given: direction of the effect not stated beside the values. The format is functional.

For assay [2], the target named is Shiga toxin 2 (Escherichia coli O157:H7) (UniProt P09385+P09386). In words: E. coli 0.157:H7 Shiga Toxin SOP - stx2 screening assay. The format is functional. Details: scale not given: direction of the effect not stated beside the values. To be noted: 30 µM.

Regarding `CC(C)N1Cc2c(C(=O)N3CCOCC3)nn(C)c2C1`, the Percent Effect is 0.382% in assay [1] and 5.36% in assay [2].

As to `N#Cc1cc(NC(=O)c2ccsc2)ccc1N1CCC(O)CC1`, the Percent Effect in assay [1] was 3.33%; in assay [2], -57.5%.

Regarding `Cc1ccccc1C(=O)Nc1cnn(CC(=O)NC2CCCC2)c1`, the Percent Effect in assay [1] was 2.07%; in assay [2] it was -6.1%.

`CCOc1ccccc1-c1noc(CN(C)Cc2cnn(C)c2)n1`: the Percent Effect in assay [1] is 2.13%; in assay [2], -14%.

`Cc1ccc(CN2CCc3ncnc(-c4cccnc4)c3CC2)o1`: the Percent Effect is 4.98% in assay [1] and 9.48% in assay [2].

As to `Cn1c(Cn2ccnc2)nnc1C1CCCN(C2CCCCC2)C1` (stereo not drawn), the Percent Effect in assay [1] was -2.02%; in assay [2], -14.9%.

In the case of `CN1[C@H](CN2CCCC2)C[C@@H]2CN(C(=O)c3cccn3C)CC[C@@H]21`, the Percent Effect in assay [1] is 2.46%; in assay [2], -2.89%.

For the compound `CC(C)OCCN(C)C(C)c1cccc(S(N)(=O)=O)c1` (stereo not drawn), the Percent Effect in assay [1] was -3.29%; in assay [2], -16.4%.

With `c1csc(CN2C[C@@H]3OCCN(CC4CCCO4)[C@@H]3C2)c1` (stereo partly drawn), the Percent Effect in assay [1] was -2.14%; in assay [2], 7.71%.

In the case of `Cc1ccc(N2CCC3(CC2)CC(OCC(=O)N(C)C)CO3)nn1` (stereo not drawn), the Percent Effect is -2.52% in assay [1] and -23.3% in assay [2].

For `Cc1nc(N2CCN(C(=O)c3ccccc3)CC2)c2c(n1)c(C)nn2C`, the figures for the Percent Effect in assay [1] and in assay [2] were -3.51% and -31%, respectively.

For the compound `Cc1ccc(-c2nc(CNCC3CN(C)CCO3)cs2)o1` (stereo not drawn), the Percent Effect in assay [1] was 1.27%; in assay [2], -23.7%.

Consider `CCC1CN(C(=O)NCCOc2ccc3c(c2)OCO3)CCO1` (stereo not drawn), for which the Percent Effect was -0.509% in assay [1] and -17.6% in assay [2].

Consider `CC(C)c1ncc2c(n1)CN(Cc1cccc(C#N)c1)CC2`, for which the Percent Effect is 0.9% in assay [1] and -1.08% in assay [2].

Turning to `CCCNC(=O)c1cc2c([nH]c1=O)CC(c1cccs1)CC2=O` (stereo not drawn), the Percent Effect in assay [1] is -5.46%; in assay [2] it was -20.3%.

On to `CCc1cc(=O)[nH]c2nnc(SCC(=O)OC)n12`, for which the Percent Effect in assay [1] was -8.74%; in assay [2] it was -6.54%.

Take `O=C(CCc1ccc(Br)cc1F)NS(=O)(=O)c1ccc2c(c1)OCCO2`: the Percent Effect in assay [1] worked out at 7.79%; in assay [2], 13.8%.

Consider `CC(=O)c1ccc(OCC(=O)NC(C)CCc2ccco2)cc1` (stereo not drawn), for which the Percent Effect in assay [1] was 4.56%; in assay [2] it was -18.5%.

For `COc1ccc(C2C3=C(COC3=O)Nc3[nH]nc(C)c32)cc1OC` (stereo not drawn), the Percent Effect in assay [1] is -2.61%; in assay [2], -21.4%.

As to `O=C(c1ncccn1)N1C[C@H]2CCC[C@@]2(COCC2CCOCC2)C1`, the Percent Effect in assay [1] is -6.49%; in assay [2], -2.7%.

As to `COc1ccc(C(=O)Nc2cnn(CC(=O)NC3CCCC3)c2)c(O)c1`, the figures for the Percent Effect in assay [1] and in assay [2] were 1.25% and -54.5%, respectively.

Take `COc1cccc(COCC(=O)N2CCC(CC(N)=O)CC2)c1`: the Percent Effect in assay [1] is -3.72%; in assay [2], 32.3%.

In the case of `CN1CCCC(Cc2cncc(C(=O)NCC3CC3)c2)C1` (stereo not drawn), the Percent Effect in assay [1] is -1.03%; in assay [2], 2.18%.

Consider `CN(C)CCN1C[C@@H]2CN(C(=O)c3ccsc3)C[C@@H]2C1=O`, for which the Percent Effect in assay [1] was -4.34%; in assay [2], -40.9%.

In the case of `CCOc1cccc(CNC(=O)NCC(O)c2cccc(F)c2)c1` (stereo not drawn), the results for the Percent Effect in assay [1] and in assay [2] were 9.63% and 16.2%, respectively.

For `O=C(COCc1ccccc1Cl)N1CCCC(n2cccn2)C1` (stereo not drawn), the Percent Effect is -1.04% in assay [1] and 20% in assay [2].

On to `CC(C)CS(=O)(=O)CC(=O)N(C)Cc1ccc(OC(F)F)cc1`, for which the results for the Percent Effect in assay [1] and in assay [2] were -0.457% and 4.95%, respectively.

Consider `Cc1cccc(Cn2ccc(NS(C)(=O)=O)n2)c1`, for which the Percent Effect in assay [1] is 6.96%; in assay [2] it was -21.6%.

On to `CCOCC(=O)N1CCC(Oc2ccc(Cl)cn2)CC1`, for which the values for the Percent Effect in assay [1] and in assay [2] were -2.08% and -2.19%, respectively.

(Values after ChEMBL document CHEMBL3988442, “University of Dundee, Small-Polar-MMV Screening Library” (2021).)
